40 molecules from PubChem BioAssay (Tox21) can be followed below.

Records with an inconclusive call do not appear. A call without a number means that no potency is given here. Calls of active or inactive are those of the source. Calls follow the shape of the dose curve; as a rule, active = well fitted inhibition curve with a large enough effect in the repeat runs; inconclusive = weak or mixed curves; inactive = no such curve, though single readings can be large or run the other way.
Potency is read from the fitted curve at half-maximal effect.

Sequence of Cytochrome P450 1A2 (Homo sapiens) (P05177 whole entry, looked up): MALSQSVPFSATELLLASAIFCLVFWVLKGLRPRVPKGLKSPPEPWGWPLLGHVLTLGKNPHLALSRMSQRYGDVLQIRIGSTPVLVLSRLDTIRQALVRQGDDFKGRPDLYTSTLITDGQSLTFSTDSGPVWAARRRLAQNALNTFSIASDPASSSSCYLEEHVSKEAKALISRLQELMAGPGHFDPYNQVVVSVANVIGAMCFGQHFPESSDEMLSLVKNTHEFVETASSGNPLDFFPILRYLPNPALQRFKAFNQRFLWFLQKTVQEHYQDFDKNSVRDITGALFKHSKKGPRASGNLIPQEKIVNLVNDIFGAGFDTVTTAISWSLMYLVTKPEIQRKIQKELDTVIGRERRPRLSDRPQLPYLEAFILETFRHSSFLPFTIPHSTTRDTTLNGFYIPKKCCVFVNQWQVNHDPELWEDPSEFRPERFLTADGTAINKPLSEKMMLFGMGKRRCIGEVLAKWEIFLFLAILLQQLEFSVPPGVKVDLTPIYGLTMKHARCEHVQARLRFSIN
Sequence of Cytochrome P450 2C19 (Homo sapiens) (P33261 whole entry, looked up): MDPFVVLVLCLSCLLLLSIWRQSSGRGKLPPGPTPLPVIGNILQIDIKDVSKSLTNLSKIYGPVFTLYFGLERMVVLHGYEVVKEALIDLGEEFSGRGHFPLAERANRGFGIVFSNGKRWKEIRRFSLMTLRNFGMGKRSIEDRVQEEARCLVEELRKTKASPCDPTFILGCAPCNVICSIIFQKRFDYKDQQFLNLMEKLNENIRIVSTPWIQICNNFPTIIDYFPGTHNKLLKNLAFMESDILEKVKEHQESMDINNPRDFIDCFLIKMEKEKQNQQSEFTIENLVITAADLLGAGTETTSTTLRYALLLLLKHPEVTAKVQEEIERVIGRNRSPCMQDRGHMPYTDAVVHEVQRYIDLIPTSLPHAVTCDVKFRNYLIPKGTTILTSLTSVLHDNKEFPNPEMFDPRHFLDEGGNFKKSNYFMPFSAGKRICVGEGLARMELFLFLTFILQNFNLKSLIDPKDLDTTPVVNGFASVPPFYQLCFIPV
Sequence of Cytochrome P450 2C9 (Homo sapiens) (P11712 whole entry, looked up): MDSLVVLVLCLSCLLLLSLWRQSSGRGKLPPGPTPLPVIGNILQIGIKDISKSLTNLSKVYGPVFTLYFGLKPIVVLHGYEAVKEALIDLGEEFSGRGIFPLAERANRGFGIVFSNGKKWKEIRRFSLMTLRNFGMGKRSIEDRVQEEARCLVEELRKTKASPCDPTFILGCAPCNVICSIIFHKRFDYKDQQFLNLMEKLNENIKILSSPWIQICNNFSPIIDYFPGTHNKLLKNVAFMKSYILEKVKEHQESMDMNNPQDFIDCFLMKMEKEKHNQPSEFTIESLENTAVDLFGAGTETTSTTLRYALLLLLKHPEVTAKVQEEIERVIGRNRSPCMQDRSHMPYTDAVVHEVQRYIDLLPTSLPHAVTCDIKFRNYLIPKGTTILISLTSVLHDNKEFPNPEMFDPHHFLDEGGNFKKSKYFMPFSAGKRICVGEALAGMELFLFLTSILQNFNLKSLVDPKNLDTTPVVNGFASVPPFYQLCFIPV

For one assay, the target named is Cytochrome P450 2C19 (Homo sapiens) (UniProt P33261). Nature of the assay: Cytochrome P450 Family 2 Subfamily C Member 19 (CYP2C19) small molecule antagonists: luciferase reporter qHTS assay (AID 1671197). Also: nearly all actives have a fitted effect of over 65% in size. The conditions noted are these: P450-Glo CYP2C19 enzyme, luciferin luminescence, 1 h; series mostly up to 52.9 µM. An outline of the steps:
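First, compounds are pinned into enzyme-substrate mix and held 10 min at room temperature. Second, NADPH regeneration solution is added and plates incubate 1 h at 37C. Third, detection reagent is added and luminescence read after 20 min.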
Consider `Cc1ccc(C(C)(C)O)cc1`, for which the Potency entry is “inactive”. Still for that read-out and setting: next, `Cc1cscn1`: “inactive”; `CC(C)=CCC1C(=O)N(c2ccccc2)N(c2ccccc2)C1=O`: 27.5 µM (active). In the case of `C[C@@H]1CC(=O)NN=C1c1ccc(NN=C(C#N)C#N)cc1`, the Potency is 17.4 µM (active). As for `O=[N+]([O-])c1cc(C2CCCCC2)c(O)c([N+](=O)[O-])c1`, the Potency is 39.8 µM (active). On to `C[C@H]1C[C@H](O)c2ccsc2S1(=O)=O`, for which the Potency entry was “inactive”. Still for that read-out and setting: the value for `C=C(C)[C@@H]1CCC2=CCC[C@@H](C)[C@]2(C)C1` was 11.2 µM (active). Still for that read-out and setting: next, `Oc1cccc(Nc2ccccc2)c1`: 13.2 µM (active). On the same count and under the same terms, next, `CN1CC(=O)N2[C@H](c3ccc4c(c3)OCO4)c3[nH]c4ccccc4c3C[C@@H]2C1=O`: “inactive”; `CC[N+](CC)(CCNC(=O)C(=O)NCC[N+](CC)(CC)Cc1ccccc1Cl)Cc1ccccc1Cl`: “inactive”; `Oc1cccc(O)c1O`: 70.4 µM (active). Turning to `CCCCN(CCCC)C(C(N)=O)c1ccc(OC)cc1` (stereo not drawn), the Potency was 15.5 µM (active). As to `Cc1cc(C)c(N)cc1C`, the Potency was 7.94 µM (active).

On to `O=C1c2ccccc2C(=O)N1CCc1noc(-c2ccc(CN3CCCCCC3)s2)n1`, for which the Potency is 8.19 µM (active).

`OC[C@H]1O[C@@H](n2cnc3c(=S)nc[nH]c32)[C@H](O)[C@@H]1O`: the Potency is 7.76 µM (active). Still for that read-out and setting: the value for `C=C(C)CCCC(C)CCO` (stereo not drawn) was 39.9 µM (active); that for `O=C1c2ccccc2C(=O)C1(O)O` was 71.4 µM (active); that for `C=CC(C)(CCC=C(C)C)OC(=O)CC(C)C` (stereo not drawn) was 35.6 µM (active). The same measure, in the same setting: next, `c1ccc2sc(SN(C3CCCCC3)C3CCCCC3)nc2c1`: 7.87 µM (active); `Brc1cc(Br)c(Oc2cc(Br)c(Br)cc2Br)cc1Br`: 13.8 µM (active). Same read-out and setting: next, `CN1C(=O)OC(C)(C)C1=O`: “inactive”; `O=C(/C=C/c1ccc(O)c(O)c1)O[C@@H]1C[C@@](OC(=O)/C=C/c2ccc(O)c(O)c2)(C(=O)O)C[C@@H](O)[C@@H]1O`: 12.3 µM (active). Turning to `c1ccc(C[n+]2cccc3ccccc32)cc1`, the Potency is 39.9 µM (active).

The target in the next assay is Cytochrome P450 2C9 (Homo sapiens) (UniProt P11712). Nature of the assay: Cytochrome P450 Family 2 Subfamily C Member 9 (CYP2C9) small molecule antagonists: luciferase reporter qHTS assay (AID 1671198). Also: nearly all actives have a fitted effect of over 50% in size. The conditions noted are these: P450-Glo CYP2C9 enzyme assay, luciferin luminescence; series mostly up to 115 µM. An outline of the steps:
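P450-Glo proluciferin substrate with CYP2C9 enzyme; 10 min RT preincubation, then NADPH regeneration 1 h at 37C; luciferin detection reagent 20 min RT, luminescence in relative luminescence units.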
For the molecule `O=C=Nc1cccc(C(F)(F)F)c1`, the Potency result was “inactive”.

Regarding `CCCCN1CCCC1C(=O)Nc1c(C)cc(C)cc1C` (stereo not drawn), the Potency result is “inactive”. Still for that read-out and setting: next, `CN(C(=O)CN(CCO)CC(=O)N(C)C(C)(C)Cc1ccccc1)C(C)(C)Cc1ccccc1`: 30.9 µM (active); `CC=C(Cl)Cl`: “inactive”; `CCCCCC[C@@H](O)C/C=C\CCCCCCCC(=O)OCC(O)CO` (stereo partly drawn): 11.2 µM (active). Same read-out and setting: the value for `O=C1c2ccccc2C(=O)c2c(O)c(O)cc(O)c21` was 63.3 µM (active); that for `Cc1[nH]cnc1CN1CCc2c(c3ccccc3n2C)C1=O` was 2.19 µM (active). In the case of `CC1(C)O[C@@H]2C[C@H]3[C@@H]4C[C@H](F)C5=CC(=O)C=C[C@]5(C)[C@H]4[C@@H](O)C[C@]3(C)[C@]2(C(=O)CO)O1`, the Potency result was “inactive”. Same read-out and setting: the value for `CC(=O)OCC[N+](C)(C)C` was “inactive”; that for `Clc1cc(Cl)nc(Cl)n1` was “inactive”; that for `CCOC(C)=O` was “inactive”. The same measure, in the same setting: next, `O=C1Cc2cc(Cl)ccc2N1`: 17.4 µM (active). `CC1CC(OC(=O)C(O)c2ccccc2)CC(C)(C)N1C` (stereo not drawn): the Potency entry is “inactive”. Same read-out and setting: next, `C=C(C)C(=O)OCCCCCCCCCCCCC`: “inactive”; `C/C=C(/C(=C/C)c1ccc(O)cc1)c1ccc(O)cc1`: 17.4 µM (active). Same read-out and setting: the value for `CCN(CC)CCNC(=O)COc1ccc(OC)cc1` was “inactive”; that for `O=c1[nH]ncc2ccccc12` was “inactive”.

Another assay concerns the target Cytochrome P450 1A2 (Homo sapiens) (UniProt P05177). Briefly: Cytochrome P450 Family 1 Subfamily A Member 2 (CYP1A2) small molecule antagonists: luciferase reporter qHTS assay (AID 1671199). Also: nearly all actives have a fitted effect of over 50% in size. The conditions noted are these: P450-Glo CYP1A2 enzyme, luciferin luminescence, 1 h; series mostly up to 53 µM. The essentials: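 Signal from luciferin formed by CYP1A2 from a proluciferin substrate is read as luminescence, expressed in relative luminescence units. Compounds sit with enzyme 10 min, NADPH-driven reaction runs 1 h, all at room temperature.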
As for `O=C=Nc1cccc(C(F)(F)F)c1`, the Potency entry was “inactive”. With `C[C@@H]1CC(=O)NN=C1c1ccc(NN=C(C#N)C#N)cc1`, the Potency result was “inactive”.

Consider `CCCCN1CCCC1C(=O)Nc1c(C)cc(C)cc1C` (stereo not drawn), for which the Potency result was “inactive”. Same read-out and setting: the value for `C=C(C)[C@@H]1CCC2=CCC[C@@H](C)[C@]2(C)C1` was “inactive”; that for `Oc1cccc(Nc2ccccc2)c1` was 11.7 µM (active). The same measure, in the same setting: the value for `Cc1cc(C)c(N)cc1C` was 0.708 µM (active); that for `CN(C(=O)CN(CCO)CC(=O)N(C)C(C)(C)Cc1ccccc1)C(C)(C)Cc1ccccc1` was “inactive”. Still for that read-out and setting: the value for `CC=C(Cl)Cl` was “inactive”; that for `CCCCCC[C@@H](O)C/C=C\CCCCCCCC(=O)OCC(O)CO` (stereo partly drawn) was “inactive”.

Consider `O=C1c2ccccc2C(=O)c2c(O)c(O)cc(O)c21`, for which the Potency was 35.6 µM (active). Same read-out and setting: next, `Cc1[nH]cnc1CN1CCc2c(c3ccccc3n2C)C1=O`: 0.812 µM (active); `CC1(C)O[C@@H]2C[C@H]3[C@@H]4C[C@H](F)C5=CC(=O)C=C[C@]5(C)[C@H]4[C@@H](O)C[C@]3(C)[C@]2(C(=O)CO)O1`: “inactive”; `CC(=O)OCC[N+](C)(C)C`: 24.5 µM (active). Same read-out and setting: the value for `Clc1cc(Cl)nc(Cl)n1` was 36 µM (active); that for `CCOC(C)=O` was “inactive”; that for `O=C1Cc2cc(Cl)ccc2N1` was 11 µM (active). For `CC1CC(OC(=O)C(O)c2ccccc2)CC(C)(C)N1C` (stereo not drawn), the Potency entry is “inactive”. The same measure, in the same setting: the value for `Brc1cc(Br)c(Oc2cc(Br)c(Br)cc2Br)cc1Br` was “inactive”.

Regarding `O=C(/C=C/c1ccc(O)c(O)c1)O[C@@H]1C[C@@](OC(=O)/C=C/c2ccc(O)c(O)c2)(C(=O)O)C[C@@H](O)[C@@H]1O`, the Potency was 27.5 µM (active).

Regarding `C=C(C)C(=O)OCCCCCCCCCCCCC`, the Potency result was “inactive”. Take `C/C=C(/C(=C/C)c1ccc(O)cc1)c1ccc(O)cc1`: the Potency entry is “inactive”. Take `CCN(CC)CCNC(=O)COc1ccc(OC)cc1`: the Potency entry was “inactive”. Still for that read-out and setting: next, `O=c1[nH]ncc2ccccc12`: “inactive”.
